Data from PubChem BioAssay AID434968 (Broad Institute, 2010).
About 1,800 (86%) of roughly 2,100 compounds were called active. The set was probably picked from earlier hits. Only a sample is shown. A number with no mark means an inactive call. No rule for the calls is given here.

Assay: counter-screen GFP chromophore formation inhibition, dose response, counter-screen, biochemical, fluorescence, homogeneous (AID 434968)
Conditions: cell-free GFP chromophore formation
For `Cc1oc2c(c1C(=O)N1CCOCC1)C(=O)c1ccccc1C2=O`, the EC50 was 3.63 µM (active). With `CCOC(=O)c1c(C)[nH]c2c1-c1ccccc1C(=O)C2=O` the EC50 was 2.58 µM (active). Work on `COC(=O)CC1=NN(c2nc(C)cc(C)n2)C(=O)C1` yielded an EC50 greater than 38 µM. With `COc1ccc(S(=O)(=O)/N=C2\C=C(NS(=O)(=O)c3ccccc3)C(=O)c3ccccc32)cc1` the EC50 was 3.05 µM (active). For `COc1ccc(-c2csc(Nc3ccc(O)cc3)n2)cc1`, the EC50 was greater than 38 µM. For `CC1(N2CCOCC2)CC2(O)C(=[N+]1[O-])CCc1nonc12` (configuration not stated), the EC50 was 24.9 µM (active). In the case of `COc1ccccc1-n1nnnc1S(=O)(=O)Cc1ccc(Cl)cc1`, the EC50 is reported as 27.2 µM (active). In the case of `CN(c1ccccc1)c1ccc([N+](=O)[O-])c2nonc12`, the EC50 is reported as 20.3 µM (active). With `NC(=O)CC[C@@H]1NC(=O)[C@H](CO)NC(=O)c2cc([N+](=O)[O-])cc(I)c2NCC[C@@H](C(N)=O)NC1=O` the EC50 was 22.5 µM (active). For `O=S(=O)(Nc1ccc(O)c2ccccc12)c1ccc(OC(F)(F)F)cc1`, the EC50 was 0.19 µM (active). `Cc1ccc(NC(=O)c2cnc(SCC(=O)NCC3CCCO3)n(C)c2=O)cc1` (configuration not stated) showed an EC50 greater than 38 µM. In the case of `Cc1[nH][nH]c(=O)c1C(c1ccc2c(c1)OCO2)c1c(C)[nH][nH]c1=O`, the EC50 is reported as 0.426 µM (active). For `Oc1c(Cl)cc(Cl)c(Cl)c1Cc1c(O)c(Cl)cc(Cl)c1Cl`, the EC50 was 7.06 µM (active). Work on `COc1ccc(C(=O)NC(=S)NNC(=O)CCc2ccccc2)cc1` yielded an EC50 greater than 38 µM. For `Cc1ccsc1/C=N/NC(=O)Cc1cc(=O)[nH][nH]1`, the EC50 was 6.88 µM (active). With `Cc1ccc(Nc2cc(C)nc3c(C)ccc([N+](=O)[O-])c23)cc1` the EC50 was 12 µM (active). For `CCOC(=O)N1CCC(c2cc(=O)n(-c3ccccc3)[nH]2)CC1`, the EC50 was 7.17 µM (active). Work on `Cc1ccc(CNC(=O)CCN2C(=O)[C@@H]3Cc4ccccc4CN3C2=O)cc1` yielded an EC50 greater than 38 µM. In the case of `COc1ccc(C(CCN(Cc2ccc(OC)c(OC)c2)C(=O)CCl)c2ccccc2)cc1` (configuration not stated), the EC50 is reported as 0.326 µM (active). With `CC1=NNC(=O)C1Cc1c(Cl)cccc1Cl` (configuration not stated) the EC50 was 3.71 µM (active). With `Cc1c(-c2nn(C)c(=O)c3ccccc23)oc2ccc(F)cc2c1=O` the EC50 was 6.81 µM (active). `O=C1/C(=C/c2ccc3c(c2)OCO3)CCC/C1=C\c1ccc2c(c1)OCO2` gave an EC50 greater than 38 µM. For `CCCCOC(=O)CNc1nnc(SCC(=O)OCC)[nH]c1=O`, the EC50 was 11.3 µM (active). For `O=C(CCl)N(Cc1cccc([N+](=O)[O-])c1)c1cccc(Cl)c1`, the EC50 was 3.06 µM (active). With `CCCc1[nH]nc2c1C(c1ccc(OC(=O)c3ccco3)cc1)C(C#N)=C(N)O2` (configuration not stated) the EC50 was 25.1 µM (active). In the case of `O=C(O)CSc1c2c(nc3cc(C(=O)Nc4cccc(C(F)(F)F)c4)ccc13)CCCC2`, the EC50 is reported as 15.6 µM (active). For `CSc1nnc(NC(=O)c2nc(S(=O)(=O)Cc3ccc(C)cc3)ncc2Cl)s1`, the EC50 was 17 µM (active). With `O=C1CC(c2ccccc2)=NN1c1ccc([N+](=O)[O-])cc1` the EC50 was 15.8 µM (active). For `Cc1cc(C)n2nc(CNS(=O)(=O)c3c(F)c(F)c(F)c(F)c3F)nc2n1`, the EC50 was 10 µM (active). For `CC(C)OC(=O)CN1C(=O)C(=O)c2ccccc21`, the EC50 was 22.5 µM (active). In the case of `CCOc1ccc(C(c2c(C)[nH][nH]c2=O)c2c(C)[nH][nH]c2=O)cc1OCC`, the EC50 is reported as 0.386 µM (active). In the case of `COc1ccc2c(c1)C(=C(C#N)C#N)C(=O)N2CCc1ccccc1`, the EC50 is reported as greater than 38 µM. With `CCCCCCCCCCOC(=O)Cn1c(COc2cccc(OC)c2)[n+](C)c2ccccc21` the EC50 was 10.4 µM (active). For `CC1=NN(Cc2ccccc2)C(=O)/C1=C/c1ccc(N(C)C)cc1`, the EC50 was 3.59 µM (active). In the case of `COc1ccc(/C=C2/C(=O)N(c3ccccc3)N=C2C)c(OC)c1`, the EC50 is reported as 21.7 µM (active). For `Cc1nn(Cc2ccccc2)c2c1C(c1ccccc1)C(C#N)=C(N)O2` (configuration not stated), the EC50 was 15.2 µM (active). For `O=C(Oc1ccc(Br)cc1C(=S)N1CCOCC1)c1cccc([N+](=O)[O-])c1`, the EC50 was greater than 38 µM. For `CCc1ccc(C2C(C#N)=C(N)Oc3n[nH]c(CC(=O)OC)c32)cc1` (configuration not stated), the EC50 was 36.3 µM (active). Compound `Cc1nc2ccccc2nc1N/N=C/c1ccc(O)cc1O` has an EC50 greater than 38 µM. For `Cc1oc2cc([N+](=O)[O-])c(O)c([N+](=O)[O-])c2c1C(=O)c1ccc(Br)cc1`, the EC50 was 19.5 µM (active). In the case of `Cc1cc2[nH]ncc2cc1NC(=S)NC(=O)c1ccccc1`, the EC50 is reported as greater than 38 µM. In the case of `CCCCCCCCCCOC(=O)Cn1c(COc2ccc(C)cc2)[n+](C)c2ccccc21`, the EC50 is reported as 16.1 µM (active). Compound `CC(CCn1cccn1)NC(=O)CCc1nnc(CCc2ccccc2)o1` (configuration not stated) has an EC50 greater than 38 µM. `CC(=O)C12CC(C)=C(C)CC1CC1C3CCC4=CC(=O)CCC4(C)C3CCC12C` (configuration not stated) showed an EC50 greater than 38 µM. With `N#Cc1c(N)n(CCOC(=O)c2ccc(Cl)cc2)c2nc3ccccc3nc12` the EC50 was 2.69 µM (active). With `Cc1cc(C(=O)CCl)c(C)n1CC1COc2ccccc2O1` (configuration not stated) the EC50 was 37.5 µM (active). With `O=S(=O)(O)Oc1c[nH]c2ccccc12` the EC50 was 0.78 µM (active). In the case of `CN1CCc2nc(SC(C(=O)O)c3ccccc3)c(C#N)c(-c3cccs3)c2C1` (configuration not stated), the EC50 is reported as 31.1 µM (active). With `CCOC(=O)C1=C(c2ccc(OC)cc2)C(=O)c2ccccc2C1=O` the EC50 was 6.35 µM (active). In the case of `CCCc1[nH]nc2c1C(c1ccc(Br)s1)C(C#N)=C(N)O2` (configuration not stated), the EC50 is reported as 17.8 µM (active). With `O=C(Nc1ccccc1Cl)/C(Cl)=C(\Cl)S(=O)c1ccccc1` (configuration not stated) the EC50 was 1.31 µM (active). `CCCCCCCCc1c(O)nc(-n2[nH]c(C)c(CCO)c2=O)[nH]c1=O` showed an EC50 greater than 38 µM. With `O=C(c1ccc(Cl)cc1)n1cnc2ccccc21` the EC50 was 22.1 µM (active). With `Cc1cccc(CS(=O)(=O)c2ncc(Cl)c(C(=O)Nc3ccc(F)cc3)n2)c1` the EC50 was 2.65 µM (active). In the case of `CCOc1c(Br)cc(/C=C2\C(=O)N(CCC#N)N=C2C)cc1OC`, the EC50 is reported as 3.7 µM (active). In the case of `COc1ccc(C2C(C#N)=C(N)Oc3n[nH]c(C)c32)cc1CN1CCN(c2ccc(F)cc2)CC1` (configuration not stated), the EC50 is reported as 23 µM (active). For `Cc1[nH]n(C)c(=O)c1C(=O)c1c(-c2c(Cl)cccc2Cl)noc1C`, the EC50 was 12.1 µM (active). With `CCN(CC)c1ccc2oc(=O)c(C)nc2c1` the EC50 was 13.6 µM (active). `CCOCC(=O)NCc1ccc2c(c1)cc(C)n2C` showed an EC50 greater than 12 µM. With `COC(=O)c1sc(-c2ccc(C(C)(C)C)cc2)cc1NC(=O)/C=C/C(=O)O` the EC50 was 4.26 µM (active). For `O=C(Nc1ccccc1)c1nnsc1S(=O)(=O)c1ccc(Cl)cc1`, the EC50 was 11.7 µM (active). For `COc1ccc(-c2nnc(SC(=O)N3c4ccccc4Sc4ccccc43)o2)cc1`, the EC50 was 0.551 µM (active). With `O=C1NC(c2ccc(-c3ccccc3[N+](=O)[O-])o2)C(C(=O)c2ccc(Cl)cc2)C(O)(C(F)(F)F)N1` (configuration not stated) the EC50 was 25.2 µM (active). In the case of `Cc1ccc(N(Cc2cc(=O)[nH]c3ccccc23)C(=O)CCl)cc1`, the EC50 is reported as 0.148 µM (active). `CCOC(=O)C(CC)Sc1ncnc2c1nnn2-c1ccc(F)cc1` (configuration not stated) showed an EC50 greater than 38 µM. In the case of `COc1ccc(-c2[nH]nc3c2C(c2ccncc2)C(C#N)=C(N)O3)cc1` (configuration not stated), the EC50 is reported as 21.3 µM (active). In the case of `O=c1[nH]c2ccccc2n2c(-c3ccccc3)nnc12`, the EC50 is reported as 26.2 µM (active). In the case of `C=CS(=O)c1sc(Cl)c(N2CCOCC2)c1[N+](=O)[O-]` (configuration not stated), the EC50 is reported as 24.9 µM (active). With `COc1ccc(C2NC(=S)NC3=C2CCc2ccccc23)cc1OC` (configuration not stated) the EC50 was 22.7 µM (active). In the case of `O=C(Cc1cc(=O)[nH][nH]1)N/N=C/c1ccccc1[N+](=O)[O-]`, the EC50 is reported as 10.3 µM (active). With `O=C(CCCN1C(=O)/C(=C/c2ccccc2)SC1=S)Nc1ccc(O)cc1` the EC50 was greater than 38 µM. With `Cc1ccc(SCC2=NNC(=O)C2)cc1` the EC50 was 6.33 µM (active). In the case of `COc1cccc(/C=N/Nc2cc(C)nc(-c3ccccc3O)n2)c1O`, the EC50 is reported as greater than 38 µM. For `NC1=NN(c2cccc(C(=O)O)c2)C(=O)C1`, the EC50 was 31.6 µM (active). In the case of `O=[N+]([O-])c1c(NCCO)cc(Sc2nc3ccccc3s2)c2nonc12`, the EC50 is reported as 0.766 µM (active). Compound `Oc1ccc(N=Cc2sc3ccccc3c2Cl)cc1` has an EC50 greater than 38 µM. In the case of `Cc1ccccc1C(CC(=O)c1cccs1)C(C#N)C#N` (configuration not stated), the EC50 is reported as 2.18 µM (active).
